The values that follow are results of earlier work, collected in PubChem BioAssay AID977608.

The data set is described as follows: literature IC50 values for PDB complexes, PDB-derived complexes (AID 977608). As to conditions: PDB protein-ligand complexes.

Molecules are shown by their SMILES. Screen size: about 4,300 compounds; about 4,300 (100%) were called active. The limit is not given here; nearly all actives have IC50 up to about 1400 µM. The set was probably picked from earlier hits. The list shows a part of the results.

By IC50 is commonly meant the concentration that inhibits the measured activity by half. Turning to `Oc1ccc(Nc2nc(-c3ccc(Cl)cc3)cs2)cc1`, the IC50 (protein: Sphingosine kinase 1, PDB entry 3vzd) was 0.5 µM (active).
On to `Cc1nc2ccc(Br)cc2c(-c2ccc(Cl)cc2)c1[C@H](OC(C)(C)C)C(=O)O`, for which the IC50 was 0.78 µM (active) (protein: Gag-Pol polyprotein (A128T mutation), PDB entry 4gvm) and 0.63 µM (active) (protein: Gag-Pol polyprotein, PDB entry 4gw6).
In the case of `NC(N)c1ccc(CNC(=O)[C@@H]2CCN2C(=O)[C@H](NCC(=O)O)C2CCCCC2)cc1`, for the setting “protein: bovine trypsin, PDB entry 1k1p”, the IC50 is 0.0119 µM (active).
With `CNC(=O)[C@H](Cc1cnc[nH]1)NC(=O)CN(CCCc1ccccc1)CC(=O)O`, the IC50 (protein: human insulin degrading enzyme (ide), PDB entry 4gs8) was 0.1 µM (active).
Regarding `O=c1ccn([C@@H]2O[C@H](CO[P+](O)(O)O[P+](O)(O)O)[C@@H](O)[C@H]2O)c(=O)[nH]1`, the IC50 (protein: human O-GlcNAc transferase and a thioglycopeptide, PDB entry 4gz3) is 1.8 µM (active).
Take `O=c1ccn([C@H]2C[C@H](O)[C@@H](CO[P+](O)(O)N[P+](O)(O)O[P+](O)(O)O)O2)c(=O)[nH]1`: the IC50 (protein: Human dUTPase, PDB entry 3ehw) was 15.2 µM (active).
`COc1cc(Nc2ncc(F)c(Nc3ccc4c(n3)N(CO[P+](O)(O)O)C(=O)C(C)(C)O4)n2)cc(OC)c1OC`: the IC50 (protein: Bromodomain-containing protein 4 BRD4-1, PDB entry 4o75) is 21 µM (active).
For `Cc1noc(C)c1-c1ccc2c(Nc3ccccc3C(C)(C)C)c(C(=O)O)cnc2c1`, the IC50 (protein: BROMODOMAIN-CONTAINING PROTEIN 4, PDB entry 4bw1) was 1.26 µM (active).
`Cc1noc(C)c1-c1ccc2c(Nc3ccccc3C(C)(C)C)c(C(=O)O)cnc2n1`: the IC50 (protein: BROMODOMAIN-CONTAINING PROTEIN 4, PDB entry 4bw2) is 6.31 µM (active).
Take `COc1nc2c(Nc3ccccc3C(C)(C)C)c(C(=O)O)cnc2cc1-c1c(C)noc1C`: the IC50 (protein: BROMODOMAIN-CONTAINING PROTEIN 4, PDB entry 4bw3) was 0.5 µM (active).
With `CCc1cc(Sc2ncc(C(=O)O)[nH]2)nc([C@H]2CCCC[C@@H]2C(=O)NCc2ccc(Cl)c(Cl)c2)n1`, the IC50 (protein: Phosphopantetheine adenylyltransferase, PDB entry 4nah) was 0.49 µM (active).
With `COc1cc(OC)nc(C2CCCCC2C(=O)NCc2ccc(Cl)c(Cl)c2)n1` (configuration not stated), under “protein: Phosphopantetheine adenylyltransferase, PDB entry 4nat”, the 50% inhibitory concentration (IC50) is 0.33 µM (active).
As to `CCc1cc(-c2nc(O)c(C(N)=O)c(=O)[nH]2)nc([C@H]2CCCC[C@@H]2C(=O)NCc2ccc(Cl)c(Cl)c2)n1`, the IC50 (protein: Phosphopantetheine adenylyltransferase, PDB entry 4nau) was 0.00087 µM (active).
Turning to `N[C@@H](C(=O)O)[C@H](O)[C@@]1(C(=O)O)CC[C@H](C[C@H](NC(=O)c2cc(Cl)c(O)c(Cl)c2)C(=O)O)N1`, the IC50 (protein: Glutamate receptor 2, PDB entry 4gxs) was 100 µM (active).
Regarding `OS(O)(O)c1cc(N=C=S)ccc1/C=C/c1ccc(N=C=S)cc1S(O)(O)O`, for the setting “protein: human soluble Adenylyl Cyclase TYPE 10, PDB entry 4clz”, the IC50 was 43 µM (active).
For the molecule `O=C(NCCCNCc1cc(Cl)cc(Cl)c1)Nc1ccccc1O`, the IC50 (protein: Trypanosoma brucei methionyl-tRNA synthetase, PDB entry 4mw0) is 0.039 µM (active).
For the molecule `CC[C@H](C)[C@H](NC(=O)[C@H](CC(N)=O)NC(=O)[C@H](Cc1ccccc1)NC(=O)[C@H](Cc1c[nH]c2ccccc12)NC(=O)[C@H](CC(N)=O)NC(C)=O)C(=O)N[C@H](C(=O)N[C@@H](CC(N)=O)C(=O)N[C@]1(C)CCCCCC[C@@](C)(C(=O)N[C@H](C(=O)N[C@@H](CCCCN)C(=O)N[C@@H](CCCCN)C(=O)N[C@@H](CCCCN)C(=O)N[C@@H](CCCCN)C(=O)O)[C@@H](C)CC)NC(=O)[C@H](Cc2c[nH]c3ccccc23)NC(=O)[C@H](CC(C)C)NC1=O)[C@@H](C)O`, the IC50 (protein: HIV-1 neutralizing antibody 4E10 Fab, PDB entry 4nhc) was 0.046 µM (active).
Take `CC[C@H](C)[C@H](NC(=O)[C@H](CC(N)=O)NC(=O)[C@H](Cc1ccccc1)NC(=O)[C@H](Cc1c[nH]c2ccccc12)NC(=O)[C@H](CC(N)=O)NC(C)=O)C(=O)N[C@H](C(=O)N[C@@H](CC(N)=O)C(=O)N[C@]1(C)CCCCCC[C@@](C)(C(=O)N[C@H](C(=O)N[C@@H](CCNC(=O)CNC(=O)[C@@H](N)CO[P+](O)(O)O)C(=O)N[C@@H](CCCCN)C(=O)N[C@@H](CCCCN)C(=O)N[C@@H](CCCCN)C(=O)O)[C@@H](C)CC)NC(=O)[C@H](Cc2c[nH]c3ccccc23)NC(=O)[C@H](CC(C)C)NC1=O)[C@@H](C)O`: the IC50 (protein: HIV-1 neutralizing antibody 4E10 Fab, PDB entry 4ngh) is 0.03 µM (active).
For `Cn1ncnc1[C@H]1c2n[nH]c(=O)c3cc(F)cc(c23)N[C@@H]1c1ccc(F)cc1`, the IC50 (protein: Poly [ADP-ribose] polymerase 1 PARP1, PDB entry 4pjt) is 0.00057 µM (active).
With `Nc1nc(Nc2cccc(S(N)(=O)=O)c2)sc1C(=O)c1ccccc1`, the IC50 (protein: Cyclin-dependent kinase 2, PDB entry 3rni) was 6.7 µM (active).
For the molecule `NC(=O)c1sc(Nc2ccccc2)nc1N`, the IC50 (protein: Cyclin-dependent kinase 2, PDB entry 3rzb) is 100 µM (active).
For the molecule `CS(=O)(=O)c1ccc(C(=O)Nc2cccc(-c3cn4ccnc4c(Nc4ccc(C(=O)N5CCOCC5)cc4)n3)c2)cc1`, the IC50 (protein: Tyrosine-protein kinase BTK, PDB entry 4ot6) is 1.2 µM (active).
In the case of `O=C(Nc1ccc2[nH]nc(-c3ccncc3)c2c1)[C@@H]1CCN(CC(=O)N2CCN(c3ccc(-c4ncccn4)cc3)CC2)C1`, the IC50 (protein: Haspin, PDB entry 4qtc) was 0.398 µM (active) and the IC50 (protein: Mitogen-activated protein kinase 8 JNK1, PDB entry 4qtd) is 1.08 µM (active).
With `O=C1NC(=Nc2ccccc2)N=C1Cc1ccc2c(c1)OCO2`, the IC50 (protein: Serine/threonine-protein kinase pim-1, PDB entry 4gw8) is 0.88 µM (active).
As for `C/C=C\CCC[C@H](C(=O)N1CCC[C@H]1C(=O)OC)N(C)C(=O)[C@H](C)NC(=O)[C@H](CC(C)C)NC(=O)C[C@H](O)[C@H](Cc1ccccc1)NC(=O)c1cc(NS(C)(=O)=O)cc(C(=O)N[C@H](C)c2ccccc2)c1`, the IC50 (protein: Beta-secretase 1 (K75A,E77A mutation), PDB entry 4dvf) is 0.128 µM (active).
Turning to `O=C(O)c1cc2ccccc2o1`, the IC50 (protein: Adenylate cyclase type 10 hsolAC, PDB entry 4oyp) is 1000 µM (active).
For the molecule `CCc1nc(N)nc(N)c1-c1ccc2c(c1)N(CCNC(C)=O)C(=O)C(C)(C)O2`, the IC50 (protein: human Renin, PDB entry 2g1r) is 0.02 µM (active).
Consider `C[C@H](N[C@@H](CCc1ccccc1)C(=O)O)C(=O)N1CC=C[C@H]1C(=O)O`, for which, under “protein: HUMAN TESTICULAR ANGIOTENSIN I-CONVERTING ENZYME, PDB entry 1uze”, the IC50 was 0.00127 µM (active).
Consider `NC[C@@](O)(c1ccc(Cl)cc1)c1ccc(-c2cn[nH]c2)cc1`, for which, under “protein: CAMP-DEPENDENT PROTEIN KINASE CATALYTIC SUBUNIT ALPHA, PDB entry 4axa”, the IC50 was 0.01 µM (active).
For `NC1NC(=O)c2[nH]cnc2N1` (configuration not stated), the IC50 (protein: human Purine nucleoside phosphorylase, PDB entry 1v2h) is 5 µM (active).
With `CO[C@@H]([C@@H]1OC(C(=O)O)=C[C@H](NC(N)N)[C@H]1NC(C)=O)[C@H](O)CO`, for the setting “protein: Neuraminidase, PDB entry 4hzw”, the IC50 was 0.00131 µM (active).
Consider `CC(=O)N[C@H]1[C@H]([C@H](O)[C@H](O)CO)O[C@@H](C(=O)O)C[C@@H]1NC(N)N`, for which the 50% inhibitory concentration (IC50) was 0.00041 µM (active) (protein: Neuraminidase, PDB entry 4mwr) and 0.0757 µM (active) (protein: Neuraminidase, PDB entry 4mwx).
In the case of `CO[C@@H]([C@@H]1O[C@H](C(=O)O)C[C@H](NC(N)N)[C@H]1NC(C)=O)[C@H](O)CO`, the IC50 was 0.00324 µM (active) (protein: Neuraminidase, PDB entry 4mwu) and 0.0896 µM (active) (protein: Neuraminidase, PDB entry 4mwy).
As for `CC(C)[C@H](NC(=O)CCc1ccccc1)[P+](O)(O)C[C@@H](CCCCCN)C(=O)O`, the half-inhibitory concentration (IC50) (protein: Carboxypeptidase B, PDB entry 3wc7) was 0.0055 µM (active).
As for `Nc1[nH]c2c(=O)n3cnc2[n+]1[C@@H]1O[C@H](CO[P+](O)(O)O[P+](O)(O)OC[C@H]2O[C@@H]3[C@H](O)[C@@H]2O)[C@@H](O)[C@H]1O`, the IC50 (protein: ADP-ribosyl cyclase 1, PDB entry 3u4h) was 56 µM (active).
`Nc1c2ncn3c2nc[n+]1[C@@H]1C[C@H](CO[P+](O)(O)O[P+](O)(O)OC[C@H]2O[C@@H]3[C@H](O)[C@@H]2O)[C@@H](O)[C@H]1O`: the IC50 (protein: ADP-ribosyl cyclase 1, PDB entry 3u4i) was 129 µM (active).
For the molecule `C/C(=C\CO[P+](O)(O)O[P+](O)(O)O)CS`, under “protein: 4-hydroxy-3-methylbut-2-enyl diphosphate reductase, PDB entry 4h4e”, the IC50 is 0.21 µM (active).
As for `C/C(=C\CO[P+](O)(O)O[P+](O)(O)O)CN`, under “protein: 4-hydroxy-3-methylbut-2-enyl diphosphate reductase, PDB entry 4h4d”, the IC50 is 0.15 µM (active).
